Experimental data from the supplement of paper PMC6555819.

Assays:
Assay in all cases: PBM binding z-score (relative to random genomic background probes); higher = stronger binding; sequences stand for … in GC…GCGATTGACAGCGTAGAATGAAGG
[1] = test system: FXR:RXRa (NR concentration 270 nM, RXRa partner concentration 90 nM)
Procedure, shortened: (§1)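 Each nuclear receptor dimer, without ligand, was incubated for 1 h on custom Agilent 4×180K protein-binding microarrays. Binding was detected with antibodies against each partner (one per run), and scanned fluorescence was regression-normalized. The binding z-scores are referenced to random human genomic background probes.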

[2] = test system: LXRa:RXRa (NR concentration 270 nM, RXRa partner concentration 90 nM)
Procedure, shortened: as §1

[3] = test system: LXRa homodimer (NR concentration 270 nM)
Procedure, shortened: as §1

[4] = test system: LXRb:RXRa (NR concentration 270 nM, RXRa partner concentration 90 nM)
Procedure, shortened: as §1

[5] = test system: LXRb homodimer (NR concentration 270 nM)
Procedure, shortened: as §1

[6] = test system: PPARa:RXRa (NR concentration 270 nM, RXRa partner concentration 90 nM)
Procedure, shortened: as §1

[7] = test system: PPARg:RXRa (NR concentration 180 nM, RXRa partner concentration 90 nM)
Procedure, shortened: as §1

[8] = test system: PPARg:RXRa 270nM:90nM, anti-RXR (NR concentration 270 nM, RXRa partner concentration 90 nM)
Procedure, shortened: as §1

[9] = test system: PPARg:RXRa 30nM:10nM, anti-RXR (NR concentration 30 nM, RXRa partner concentration 10 nM)
Procedure, shortened: as §1

[10] = test system: PPARg:RXRa 90nM:30nM, anti-RXR (NR concentration 90 nM, RXRa partner concentration 30 nM)
Procedure, shortened: as §1

[11] = test system: PPARg:RXRa DBDmut IVT, anti-RXR (DBD mutation: RXRa K156A/R161A, NR concentration 270 nM, RXRa partner concentration 90 nM)
Procedure, shortened: as §1

[12] = test system: PPARg:RXRa IVT, anti-PPARg (NR concentration 270 nM, RXRa partner concentration 90 nM)
Procedure, shortened: as §1

[13] = test system: PPARg DBDmut:RXRa IVT, anti-PPARg (DBD mutation: PPARg1 K132A/R137A, NR concentration 270 nM, RXRa partner concentration 90 nM)
Procedure, shortened: as §1

[14] = test system: PPARg DBDmut IVT, anti-PPARg (DBD mutation: PPARg1 K132A/R137A, NR concentration 270 nM)
Procedure, shortened: as §1

[15] = test system: PPARg homodimer (NR concentration 180 nM)
Procedure, shortened: as §1

[16] = test system: PXR:RXRa (NR concentration 270 nM, RXRa partner concentration 90 nM)
Procedure, shortened: as §1

[17] = test system: PXR homodimer (NR concentration 270 nM)
Procedure, shortened: as §1

[18] = test system: RARa:RXR (NR concentration 270 nM, RXRa partner concentration 90 nM)
Procedure, shortened: as §1

[19] = test system: RARa homodimer (NR concentration 270 nM)
Procedure, shortened: as §1

[20] = test system: RARb:RXRa (NR concentration 270 nM, RXRa partner concentration 90 nM)
Procedure, shortened: as §1

| Sequence | PBM binding z-score [1] | PBM binding z-score [2] | PBM binding z-score [3] | PBM binding z-score [4] | PBM binding z-score [5] | PBM binding z-score [6] | PBM binding z-score [7] | PBM binding z-score [8] | PBM binding z-score [9] | PBM binding z-score [10] | PBM binding z-score [11] | PBM binding z-score [12] | PBM binding z-score [13] | PBM binding z-score [14] | PBM binding z-score [15] | PBM binding z-score [16] | PBM binding z-score [17] | PBM binding z-score [18] | PBM binding z-score [19] | PBM binding z-score [20] |
| --- | --- | --- | --- | --- | --- | --- | --- | --- | --- | --- | --- | --- | --- | --- | --- | --- | --- | --- | --- | --- |
| CCTAGCAGGCAAATCTGGGTCACTCAAGGCTTGA | 0.679 | 1.35 | -0.33 | 0.851 | -0.654 | 3.07 | 2.26 | 2.58 | 0.128 | 1.8 | 4.27 | 5.25 | -0.619 | -1.06 | 0.358 | 0.746 | -0.354 | 0.989 | -0.416 | 1.16 |
| CCTGCTAGGTCAATGATCAGCTAAAGCAGCTCGC | 2.71 | 1.96 | -0.345 | 1.3 | -0.139 | 2.62 | 1.98 | 2.46 | 0.000172 | 1.24 | 4.45 | 3.19 | -0.369 | -0.701 | 1.17 | 0.559 | -0.751 | 1.13 | -0.385 | 3.62 |
| CAAACTAGGTCAAGGTCCAAGTCGGTTTGTGCCA | 3.75 | 2.44 | 0.225 | 1.55 | -0.00943 | 5.05 | 8.9 | 7.5 | 6.37 | 7.89 | 8.66 | 8.37 | 3.91 | 1.65 | 2.64 | 1.63 | -0.0807 | 2.31 | 0.849 | 4.18 |
| GGACCGAGGGCATTCGAGTTGATAGCATGGCGAT | 1.26 | 1.86 | -0.0835 | 0.133 | -1.34 | 0.952 | 0.4 | 0.0586 | -0.851 | -0.483 | 0.308 | 0.267 | -0.812 | -0.98 | -0.223 | 4.17 | 1.3 | 0.835 | -0.77 | 1.88 |
| GCAGACAGGTGAAACGCAGGTAACTGAGGGTGGC | -0.0768 | -0.241 | -0.455 | -0.345 | -0.944 | 0.632 | 0.492 | -0.236 | -0.698 | -0.467 | 0.757 | 0.578 | 0.338 | -0.375 | -0.52 | -0.257 | -0.434 | 0.257 | -0.289 | 0.65 |
| CCTACTGGTCCAAAAAGGTCATTGATGCCGATAA | 3.82 | 4.66 | 3.95 | 4.54 | 1.21 | 4.72 | 1.53 | 2.98 | 0.82 | 2.04 | 0.397 | 1.54 | 0.257 | 0.0096 | 3.82 | 5.11 | 5.49 | 4.95 | 2.48 | 3.94 |
| TCTGCTAGATCAACGATGGTCAGCTAATCTGCTA | -1.43 | -0.641 | -1.29 | -0.993 | -1.05 | -0.231 | -0.175 | 0.492 | 1.39 | 1.14 | 0.608 | -0.401 | -0.179 | -0.566 | -1.56 | -0.434 | -1.18 | -0.57 | -1.3 | -0.346 |
| CAAACTTGGTCACAGAGGTCAAAGTCCGTGCGTA | 5.4 | 5.01 | 5.81 | 5.15 | 1.63 | 5.31 | 4.74 | 5.07 | 2.04 | 4.21 | 2.87 | 4.58 | 0.599 | 0.268 | 3.66 | 6.07 | 3.89 | 6.64 | 1.42 | 4.34 |
| CTCGAAAGGTCGGTTGAGGTGGGTATACGGATAA | 2.11 | 1.35 | 0.0862 | 1.31 | 0.332 | 2.36 | 0.284 | 0.726 | 0.0658 | 0.243 | -0.182 | 0.818 | -0.122 | -0.109 | 1.13 | 2.08 | 0.36 | 1.53 | 0.507 | 2.99 |
| ATCGAACGGTCGTGAGGTGAGTATACAGAAAGGC | 0.0725 | -0.0756 | -0.243 | -0.299 | -0.457 | 0.134 | 0.66 | -0.0797 | -0.119 | -0.0767 | -0.977 | 0.391 | 0.438 | 0.339 | 0.0797 | 0.0108 | -0.33 | 0.461 | 0.0209 | 1.08 |
| CCGACTAGGTTATGGGGCATTCAGGCAACGGTGA | 0.258 | 0.306 | 0.00117 | 0.464 | -0.646 | 1.81 | 3.22 | 4.17 | 1.77 | 3.95 | 3.02 | 3.3 | -0.895 | -0.581 | 1.05 | -0.0889 | -0.0769 | 0.303 | -0.167 | 0.869 |
| CAAACTAGGTCACCGGAAGGTCAAAGCCCGCATG | 6.08 | 5.95 | 4.27 | 5.11 | 1.45 | 6.06 | 9.85 | 7.89 | 5.9 | 7.57 | 8.25 | 8.78 | 2.12 | 2.03 | 5.32 | 5.67 | 1.53 | 7.16 | 2.71 | 5.32 |
| TTGCCAAGGTGAGCTGAGGTCGTTGATCCAACTC | 1.5 | 0.918 | -0.266 | 0.415 | -1.74 | 1.46 | -0.358 | 0.302 | -0.768 | -0.564 | 0.582 | 1.28 | -1.28 | -1.13 | -0.789 | 4.61 | 0.057 | 1.33 | -0.704 | 1.73 |
| TTACCAAGGTGAGCTGAGGTCGTAGATCCAACTC | 2.54 | 0.614 | -0.687 | 0.401 | -1.29 | 1.78 | 0.268 | 0.85 | -0.191 | 0.588 | 0.925 | 1.67 | -0.714 | -0.674 | -0.332 | 4.2 | -0.58 | 2.1 | -0.84 | 1.85 |
